# In the supplement of paper PMC9135407:
# Values joined by “and” are separate entries in the source; they are usually repeats but may differ in a detail not shown here. Identical values can stand only once. Counter-ions that a name gives are not always drawn. Out of some 5,800 compounds screened, about 620 (11%) showed activity. Many of the other results were omitted from the sample, so actives are more common in it than they were. Unmarked numbers belong to inactive results.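 Rule for the calls: active = score above a cut-off or among the top three wells of a plate; in these data no inactive exceeds 0.85.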
# Test system: primary human hepatic stellate cells (donor 1)
# Assay: scaled lipid accumulation score (0 = DMSO-like, 1 = nortriptyline-like); higher = stronger HSC inactivation (lipid re-accumulation), active = hit call of the paper
# Conditions: 48 h
# [1] = library stock concentration: 3.33 mM
# [2] = library stock concentration: 10 mM
# [3] = library stock concentration: 80 uM
# [4] = library stock concentration: 400 uM
# [5] = library stock concentration: 2 mM
# [6] = library stock concentration: 1 mM
smiles,measurement,setting,value
Cc1cnc(-c2cc(N3CCN(C(=O)CCS(C)(=O)=O)CC3)ncc2Cl)c(C)c1,scaled lipid accumulation score,[1],≤ 0
same,scaled lipid accumulation score,[2],≤ 0
CCC(C)[C@H](NC(=O)[C@H](CCCCN)NC(=O)[C@H](CCCCN)NC(=O)[C@H](C)NC(=O)[C@H](CC(C)C)NC(=O)[C@H](C)NC(=O)[C@H](C)NC(=O)[C@H](CC(C)C)NC(=O)[C@H](C)NC(=O)[C@H](CCCCN)NC(=O)[C@H](CC(C)C)NC(=O)[C@H](CC(N)=O)NC(=O)[C@@H](N)[C@@H](C)CC)C(=O)N[C@@H](CC(C)C)C(N)=O (stereo not given in full) [Mastoparan],scaled lipid accumulation score,library stock concentration: 3 mM,≤ -0.012
CNC(=O)Nc1ccc(-c2nc(N3CC4CCC(C3)O4)c3cnn(C4CCC5(CC4)OCCO5)c3n2)cc1,scaled lipid accumulation score,[3],≤ 0
same,scaled lipid accumulation score,[4],0.006
same,scaled lipid accumulation score,[5],≤ 0
same,scaled lipid accumulation score,[1],≤ 0
same,scaled lipid accumulation score,[2],0.733 and 0.772
c1cncc(CN2CCC(n3ncc4c(N5CCOCC5)nc(-c5ccc6[nH]ccc6c5)nc43)CC2)c1,scaled lipid accumulation score,[1],1.19 (active)
same,scaled lipid accumulation score,[2],1.19 (active)
COC(=O)Nc1ccc(-c2nc(N3CCOCC3)c3cnn(C4CCN(C(=O)OC)CC4)c3n2)cc1,scaled lipid accumulation score,[1],≤ 0
same,scaled lipid accumulation score,[2],≤ 0
CN(C)[C@@H]1C(O)=C(C(=O)NCNCCCC[C@H](N)C(=O)O)C(=O)[C@@]2(O)C(O)=C3C(=O)c4c(O)cccc4[C@@](C)(O)[C@H]3C[C@@H]12 [Lymecycline],scaled lipid accumulation score,,0.003
C[C@@H](N)c1ccc(C(=O)Nc2ccnc3[nH]ccc23)cc1.Cl.Cl,scaled lipid accumulation score,[2],1.13 (active)
CC(C)(C)OC(=O)Nc1cccc2[nH]ccc12 [(1H-Indol-4-yl)-Carbamic Acid tert-butyl ester],scaled lipid accumulation score,[6],≤ 0
C[C@@H](N)c1ccc(C(=O)Nc2ccnc3[nH]ccc23)cc1,scaled lipid accumulation score,[3],≤ -0.009
same,scaled lipid accumulation score,[4],≤ -0.009
same,scaled lipid accumulation score,[5],0.069
CCCCCCCCCCCCCC=CC(O)C(COP(=O)(O)O)NC(=O)CCCCCCC (stereo not given) [C-8 Ceramide-1-phosphate],scaled lipid accumulation score,[6],≤ 0
Nc1nc(F)nc2c1ncn2[C@@H]1O[C@H](COP(=O)(O)O)[C@@H](O)[C@@H]1O [Fludarabine Phosphate],scaled lipid accumulation score,[1],0.514
same,scaled lipid accumulation score,[2],0.748
CN1CCCN(C(c2ccccc2)c2ccc(Cl)cc2)CC1.Cl.Cl (stereo not given) [Homochlorcyclizine dihydrochloride],scaled lipid accumulation score,,0.879 (active)
CN1CCN(C(c2ccccc2)c2ccc(Cl)cc2)CC1 (stereo not given) [Chlorcyclizine hydrochloride],scaled lipid accumulation score,,0.377
same,scaled lipid accumulation score,library stock concentration: 5.9 mM,0.391
CN1CCN(C(c2ccccc2)c2ccccc2)CC1 [Cyclizine hydrochloride],scaled lipid accumulation score,,0.648
CN1CCN(C(c2ccccc2)c2ccccc2)CC1 [Cyclizine 2HCl],scaled lipid accumulation score,[1],≤ 0
same,scaled lipid accumulation score,[2],0.742
CN1CCN(C(c2ccccc2)c2ccccc2)CC1 [Cyclizine],scaled lipid accumulation score,library stock concentration: 7.5 mM,0.186
same,scaled lipid accumulation score,[2],0.521
[Cl-].[Li+] [Lithium Chloride],scaled lipid accumulation score,[2],≤ -0.07
COC(=O)C1=C(C)NC(C)=C(C(=O)OC)C1c1cccc(NC(=O)NCCCN2CCC(c3cccc(OC)c3)CC2)c1,scaled lipid accumulation score,[2],0.68
CC1CCN(c2cc(N3CCN(C)CC3)ccc2NC(=O)c2cc(C#N)c[nH]2)CC1 [listing 1 of 2 here],scaled lipid accumulation score,[2],1.32 (active)
CC1CCN(c2cc(N3CCN(C)CC3)ccc2NC(=O)c2cc(C#N)c[nH]2)CC1 [listing 2 of 2 here],scaled lipid accumulation score,[3],0.044
same,scaled lipid accumulation score,[4],≤ -0.016
same,scaled lipid accumulation score,[5],≤ -0.016
COc1cc(N2CCN(C)CC2)ccc1Nc1nc(N)c(C(=O)c2c(Cl)cccc2Cl)s1,scaled lipid accumulation score,[3],0.02
same,scaled lipid accumulation score,[4],≤ -0.009
same,scaled lipid accumulation score,[5],0.155
same,scaled lipid accumulation score,[2],0.8
"CCCC/C=C/C=C/C=C/CCCCCCCC(=O)OC [9(Z),11(E),13(E)-Octadecatrienoic Acid methyl ester]",scaled lipid accumulation score,[6],≤ 0
CC(=O)c1cc2c(cc1O)OC(C)(C)C=C2 [Eupatoriochromene],scaled lipid accumulation score,[2],0.066
C=CC(=O)N1CCC[C@@H](n2nc(-c3ccc(Oc4ccccc4)cc3)c3c(N)ncnc32)C1,scaled lipid accumulation score,[3],≤ -0.009
same,scaled lipid accumulation score,[4],0.313
same,scaled lipid accumulation score,[5],0.033
same,scaled lipid accumulation score,[1],≤ 0
same,scaled lipid accumulation score,[2],≤ 0 and 0.22
Nc1ncnc2c1c(-c1cccc(OCc3ccccc3)c1)cn2C1CC(CN2CCC2)C1 (stereo not given),scaled lipid accumulation score,[3],0.167
same,scaled lipid accumulation score,[4],0.351
same,scaled lipid accumulation score,[5],0.67
same,scaled lipid accumulation score,[2],0.657
Nc1ncnc2c1c(-c1cccc(OCc3ccccc3)c1)cn2[C@H]1C[C@H](CN2CCCC2)C1,scaled lipid accumulation score,[1],1.09 (active)
Nc1ncnc2c1c(-c1cccc(OCc3ccccc3)c1)cn2C1CC(CN2CCCC2)C1 (stereo not given),scaled lipid accumulation score,[2],0.36
Nc1ncnc2c1c(-c1cccc(OCc3ccccc3)c1)cn2[C@H]1C[C@@H](CN2CCC2)C1,scaled lipid accumulation score,[1],0.894 (active)
same,scaled lipid accumulation score,[2],1.01 (active)
Nc1ncnc2c1c(-c1ccc(Oc3ccccc3)cc1)cn2C1CCCC1,scaled lipid accumulation score,[2],≤ -0.07
COc1cc(O)c2c(c1)/C=C/C[C@H](O)[C@H](O)C(=O)/C=C\C[C@H](C)OC2=O [5z-7-oxozeaenol],scaled lipid accumulation score,[3],≤ -0.016
same,scaled lipid accumulation score,[4],≤ -0.016
same,scaled lipid accumulation score,[5],≤ -0.016
same,scaled lipid accumulation score,[2],0.613
CN1C(CCl)Nc2cc(Cl)c(S(N)(=O)=O)cc2S1(=O)=O (stereo not given) [Methyclothiazide],scaled lipid accumulation score,[1],≤ 0
same,scaled lipid accumulation score,[2],≤ -0.001
CN1C(CCl)Nc2cc(Cl)c(S(N)(=O)=O)cc2S1(=O)=O (stereo not given),scaled lipid accumulation score,[2],0.013
"COC(=O)CCC[C@H](O)[C@H](O)CO [5(S),6(R)-7-trihydroxymethyl Heptanoate]",scaled lipid accumulation score,[6],≤ 0
NC[C@@H]1CC[C@@H](N)[C@@H](O[C@H]2[C@H](O)[C@@H](O[C@H]3O[C@H](CO)[C@@H](O)[C@H](N)[C@H]3O)[C@H](N)C[C@@H]2N)O1 [Dibekacin],scaled lipid accumulation score,[2],0.108
CC(C)(C)NCC(O)c1ccc(O)c(CO)c1 (stereo not given),scaled lipid accumulation score,[2],0.076
CC(C)(C)NC[C@H](O)c1ccc(O)c(CO)c1,scaled lipid accumulation score,[2],≤ 0
CC(CCc1ccccc1)NCC(O)c1ccc(O)c(C(N)=O)c1 (stereo not given) [Labetalol HCl],scaled lipid accumulation score,[1],≤ 0
same,scaled lipid accumulation score,[2],0.464
OCc1cc(C(O)CNCCCCCCOCCCCc2ccccc2)ccc1O (stereo not given) [Salmeterol] [listing 1 of 2 here],scaled lipid accumulation score,[2],1.08 (active)
CC(CCc1ccccc1)NCC(O)c1ccc(O)c(C(N)=O)c1 (stereo not given) [Labetalol hydrochloride],scaled lipid accumulation score,,0.321
same,scaled lipid accumulation score,[2],0.546 and 0.164
CC(CCc1ccccc1)NCC(O)c1ccc(O)c(C(N)=O)c1 (stereo not given),scaled lipid accumulation score,[2],0.089
CC(C)(C)NCC(O)c1ccc(O)c(CO)c1 (stereo not given) [Salbutamol],scaled lipid accumulation score,,≤ 0
O=C(O)c1ccc2ccccc2c1O.OCc1cc(C(O)CNCCCCCCOCCCCc2ccccc2)ccc1O (stereo not given) [Salmeterol xinafoate],scaled lipid accumulation score,[2],0.978 (active)
CC(C)(C)NCC(O)c1ccc(O)c(CO)c1 (stereo not given) [Albuterol hemisulfate],scaled lipid accumulation score,[2],≤ 0
OCc1cc(C(O)CNCCCCCCOCCCCc2ccccc2)ccc1O (stereo not given) [Salmeterol] [listing 2 of 2 here],scaled lipid accumulation score,,0.275
same,scaled lipid accumulation score,library stock concentration: 4.8 mM,0.553
same,scaled lipid accumulation score,[2],0.62
O=C(CCCC[C@@H]1SC[C@@H]2NC(=O)N[C@@H]21)NCCCC[C@H](NC(=O)CCN1C(=O)C=CC1=O)C(=O)O [3-(N-Maleimidopropionyl)-biocytin],scaled lipid accumulation score,[6],≤ 0
Cc1c(C(=O)Nc2ccc(N3CCC(N4CCOCC4)CC3)c(C#N)c2)cnn1-c1ccc(Cl)cc1,scaled lipid accumulation score,[1],0.756
same,scaled lipid accumulation score,[2],0.699
C[N+]1(C)[C@@H]2C[C@@H](OC(=O)C(O)(c3cccs3)c3cccs3)C[C@H]1[C@@H]1O[C@@H]12 [Tiotropium Bromide hydrate],scaled lipid accumulation score,[1],≤ 0
same,scaled lipid accumulation score,[2],≤ 0
"CCCCC[C@H]1C=C[C@@H]2[C@@H](CC=CCCCC(=O)O1)[C@@H](O)C[C@H]2O [Prostaglandin F2.alpha. 1,15-lactone]",scaled lipid accumulation score,[6],≤ 0
"CCCCC/C=C/C=C1/C=CC(=O)[C@@H]1CCCCCCC(=O)O [15-deoxy-.DELTA.12,14-Prostaglandin A1]",scaled lipid accumulation score,[6],≤ 0
CC(C)C[C@H](NC(=O)CNC(=O)c1cc(Cl)ccc1Cl)B1OC(=O)CC(CC(=O)O)(C(=O)O)O1 (stereo not given in full),scaled lipid accumulation score,[1],≤ 0
same,scaled lipid accumulation score,[2],0.118
OCC1OC(n2cnc3c(NC4CCCCC4)ncnc32)C(O)C1O (stereo not given) [N6-Cyclohexyladenosine],scaled lipid accumulation score,[2],0.037
Cc1cccc(CCN2CCC(C(=O)c3ccc(NS(C)(=O)=O)cc3)CC2)n1,scaled lipid accumulation score,library stock concentration: 9.9 mM,0.011
Cc1cccc(CCN2CCC(C(=O)c3ccc(NS(C)(=O)=O)cc3)CC2)n1 [E-4031 dihydrochloride],scaled lipid accumulation score,[2],≤ 0
Fc1ccc(Cl)cc1-c1nc(Nc2ccncc2)c2nccnc2n1,scaled lipid accumulation score,[2],≤ -0.001
O=C1c2ccccc2C(=O)C1c1ccccc1 [Phenindione],scaled lipid accumulation score,,≤ 0
same,scaled lipid accumulation score,[1],≤ 0
same,scaled lipid accumulation score,library stock concentration: 9 mM,0.014
same,scaled lipid accumulation score,[2],≤ 0
O=C1C=CC(=O)C2=C1C1c3ccccc3C2c2ccccc21,scaled lipid accumulation score,[2],0.953 (active)
"CCCCCC(O)C=CC1C2CC(CO2)C1CCCCCCC(=O)O (stereo not drawn) [9,11-methane-epoxy Prostaglandin F1.alpha.]",scaled lipid accumulation score,[6],0.048
O=C(NC1CCN(CCCCC2(C(=O)NCC(F)(F)F)c3ccccc3-c3ccccc32)CC1)c1ccccc1-c1ccc(C(F)(F)F)cc1 [Lomitapide] [listing 1 of 2 here],scaled lipid accumulation score,[2],≤ 0
O=C(Nc1ccc2c(c1)CCN(Cc1ncn[nH]1)C2)c1ccccc1-c1ccc(C(F)(F)F)cc1,scaled lipid accumulation score,[2],≤ 0
O=C(NC1CCN(CCCCC2(C(=O)NCC(F)(F)F)c3ccccc3-c3ccccc32)CC1)c1ccccc1-c1ccc(C(F)(F)F)cc1 [Lomitapide] [listing 2 of 2 here],scaled lipid accumulation score,[1],1.05 (active)
